# PubChem BioAssay AID1159580 (chemical genetic matrix, 2015)
# The campaign covered roughly 5,500 compounds. About 2,000 (36%) were called active. Inconclusive results (about 18%) are left out. Some of the results follow. A number with no mark means an inactive call. Cut-off read from the data, not from the text of the source: active = normalized growth mostly below about 0.91 (no sharp cut-off); inconclusive = no clear call, values can overlap the other calls; inactive = mostly above about 0.92.
# Experiment: chemical genetic growth profiling, strain panel (AID 1159580);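 note: tested at 20 µM; growth read once vehicle control cultures reached saturation at 30 °C; 1 = growth at the plate median or of vehicle wells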
# Settings: S. cerevisiae deletion strains, growth OD
# [1] = locus YAR019C, strain CDC15, stronger effect = lower value
# [2] = locus YBL105C, strain PKC1, stronger effect = lower value
# [3] = locus YBR135W, strain CKS1, stronger effect = lower value
# [4] = locus YBR136W, strain MEC1, stronger effect = lower value
# [5] = locus YBR160W, strain CDC28, stronger effect = lower value
# [6] = locus YDL017W, strain CDC7, stronger effect = lower value
# [7] = locus YDL028C, strain MPS1, stronger effect = lower value
# [8] = locus YDL101C, strain DUN1, stronger effect = lower value
# [9] = locus YDL108W, strain KIN28, stronger effect = lower value
# [10] = locus YDL132W, strain cdc53, stronger effect = lower value
# [11] = locus YDL214C, strain PRR2, stronger effect = lower value
# [12] = locus YDR052C, strain DBF4, stronger effect = lower value
# [13] = locus YDR054C, strain cdc34, stronger effect = lower value
# [14] = locus YDR226W, strain ADK1, stronger effect = lower value
# [15] = locus YDR477W, strain SNF1, stronger effect = lower value
# [16] = locus YER123W, strain YCK3, stronger effect = lower value
# [17] = locus YER133W, strain GLC7, stronger effect = lower value
# [18] = locus YFL009W, strain cdc4, stronger effect = lower value
# [19] = locus YFL029C, strain CAK1, stronger effect = lower value
# [20] = locus YFR003C, strain YPI1, stronger effect = lower value
# [21] = locus YFR019W, strain FAB1, stronger effect = lower value
# [22] = locus YFR028C, strain CDC14, stronger effect = lower value
# [23] = locus YGR040W, strain KSS1, stronger effect = lower value
# [24] = locus YGR052W, strain FMP48, stronger effect = lower value
# [25] = locus YGR092W, strain DBF2, stronger effect = lower value
# [26] = locus YHR030C, strain SLT2, stronger effect = lower value
# [27] = locus YHR079C, strain IRE1, stronger effect = lower value
# [28] = locus YHR082C, strain KSP1, stronger effect = lower value
# [29] = locus YHR205W, strain SCH9, stronger effect = lower value
# [30] = locus YIL147C, strain SLN1, stronger effect = lower value
# [31] = locus YJL095W, strain BCK1, stronger effect = lower value
# [32] = locus YJL128C, strain PBS2, stronger effect = lower value
# [33] = locus YJL157C, strain FAR1, stronger effect = lower value
# [34] = locus YJR016C, strain ILV3, stronger effect = lower value
# [35] = locus YJR066W, strain TOR1 (second series), stronger effect = lower value
# [36] = locus YJR066W, strain TOR1, stronger effect = lower value
# [37] = locus YKL048C, strain ELM1, stronger effect = lower value
# [38] = locus YKL067W, strain YNK1, stronger effect = lower value
# [39] = locus YKL101W, strain HSL1, stronger effect = lower value
# [40] = locus YKL193C, strain SDS22, stronger effect = lower value
# [41] = locus YKL203C, strain TOR2, stronger effect = lower value
# [42] = locus YLR113W, strain HOG1, stronger effect = lower value
# [43] = locus YLR133W, strain CKI1, stronger effect = lower value
# [44] = locus YLR403W, strain SFP1, stronger effect = lower value
# [45] = locus YML070W, strain DAK1, stronger effect = lower value
# [46] = locus YMR001C, strain CDC5, stronger effect = lower value
# [47] = locus YMR205C, strain PFK2 (second series), stronger effect = lower value
# [48] = locus YMR277W, strain FCP1, stronger effect = lower value
# [49] = locus YNL006W, strain LST8, stronger effect = lower value
# [50] = locus YNL020C, strain ARK1, stronger effect = lower value
# [51] = locus YNL161W, strain CBK1, stronger effect = lower value
# [52] = locus YNL183C, strain NPR1, stronger effect = lower value
# [53] = locus YNL207W, strain RIO2, stronger effect = lower value
# [54] = locus YNL222W, strain SSU72, stronger effect = lower value
# [55] = locus YNL307C, strain MCK1 (second series), stronger effect = lower value
# [56] = locus YOL078W, strain AVO1, stronger effect = lower value
# [57] = locus YOL136C, strain PFK27, stronger effect = lower value
# [58] = locus YOR061W, strain CKA2, stronger effect = lower value
# [59] = locus YOR119C, strain RIO1, stronger effect = lower value
# [60] = locus YOR231W, strain MKK1, stronger effect = lower value
# [61] = locus YOR329C, strain SCD5, stronger effect = lower value
# [62] = locus YPL031C, strain PHO85, stronger effect = lower value
# [63] = locus YPL153C, strain RAD53, stronger effect = lower value
# [64] = locus YPL204W, strain HRR25, stronger effect = lower value
# [65] = locus YPL209C, strain IPL1, stronger effect = lower value
# [66] = locus YPL256C, strain CLN2, stronger effect = lower value
# [67] = locus YPR025C, strain CCL1, stronger effect = lower value
# [68] = locus YPR106W, strain ISR1, stronger effect = lower value
# [69] = locus YPR111W, strain DBF20, stronger effect = lower value
# [70] = strain NNK1, stronger effect = lower value
# [71] = strain TSCII, stronger effect = lower value
smiles,measurement,setting,value
O=S(=O)(Nc1c(F)cccc1F)c1ccc(Cl)c(Cl)c1,normalized growth,[1],0.933
same,normalized growth,[2],0.946
same,normalized growth,[3],0.932
same,normalized growth,[4],0.943
same,normalized growth,[5],0.937
same,normalized growth,[6],0.945
same,normalized growth,[7],0.939
same,normalized growth,[8],0.949
same,normalized growth,[9],0.947
same,normalized growth,[10],0.961
same,normalized growth,[11],0.984
same,normalized growth,[12],0.956
same,normalized growth,[13],0.933
same,normalized growth,[14],0.943
same,normalized growth,[15],0.959
same,normalized growth,[16],0.962
same,normalized growth,[17],0.964
same,normalized growth,[18],0.931
same,normalized growth,[19],0.933
same,normalized growth,[20],0.946
same,normalized growth,[21],0.948
same,normalized growth,[22],0.933
same,normalized growth,[23],0.951
same,normalized growth,[24],1.05
same,normalized growth,[25],0.843
same,normalized growth,[26],0.956
same,normalized growth,[27],0.942
same,normalized growth,[28],1
same,normalized growth,[29],0.982
same,normalized growth,[30],0.933
same,normalized growth,[31],0.947
same,normalized growth,[32],0.874
same,normalized growth,[33],0.97
same,normalized growth,[34],0.931
same,normalized growth,[35],0.967
same,normalized growth,[36],1.03
same,normalized growth,[37],0.93
same,normalized growth,[38],0.962
same,normalized growth,[39],0.96
same,normalized growth,[40],0.937
same,normalized growth,[41],1.02
same,normalized growth,[42],0.926
same,normalized growth,[43],0.964
same,normalized growth,[44],0.966
same,normalized growth,[45],0.961
same,normalized growth,[46],0.937
same,normalized growth,[47],0.973
same,normalized growth,[48],0.936
same,normalized growth,[49],0.941
same,normalized growth,[50],0.955
same,normalized growth,[51],0.94
same,normalized growth,[52],0.947
same,normalized growth,[53],0.937
same,normalized growth,[54],0.937
same,normalized growth,[55],0.95
same,normalized growth,[56],0.938
same,normalized growth,[57],0.985
same,normalized growth,[58],0.969
same,normalized growth,[59],1.05
same,normalized growth,[60],0.935
same,normalized growth,[61],0.943
same,normalized growth,[62],0.964
same,normalized growth,[63],0.927
same,normalized growth,[64],0.95
same,normalized growth,[65],0.94
same,normalized growth,[66],0.914
same,normalized growth,[67],0.934
same,normalized growth,[68],0.957
same,normalized growth,[69],0.934
same,normalized growth,[70],0.953
same,normalized growth,[71],0.93
Cn1cc(Br)c(-c2cccc(NS(=O)(=O)c3ccc(Cl)cc3)c2)n1,normalized growth,[1],0.987
same,normalized growth,[2],0.976
same,normalized growth,[3],0.998
same,normalized growth,[4],0.995
same,normalized growth,[5],0.979
same,normalized growth,[6],0.987
same,normalized growth,[7],0.992
same,normalized growth,[8],0.977
same,normalized growth,[9],0.999
same,normalized growth,[10],0.994
same,normalized growth,[11],1
same,normalized growth,[12],0.976
same,normalized growth,[13],0.988
same,normalized growth,[14],0.987
same,normalized growth,[15],0.992
same,normalized growth,[16],0.998
same,normalized growth,[17],1
same,normalized growth,[18],0.989
same,normalized growth,[19],0.993
same,normalized growth,[20],0.994
same,normalized growth,[21],1
same,normalized growth,[22],0.998
same,normalized growth,[23],0.995
same,normalized growth,[24],1.04
same,normalized growth,[25],0.984
same,normalized growth,[26],1.12
same,normalized growth,[27],1.11
same,normalized growth,[28],1.11
same,normalized growth,[29],0.987
same,normalized growth,[30],0.986
same,normalized growth,[31],0.988
same,normalized growth,[32],0.986
same,normalized growth,[33],0.998
same,normalized growth,[34],0.993
same,normalized growth,[35],1.01
same,normalized growth,[36],1.07
same,normalized growth,[37],0.999
same,normalized growth,[38],1.02
same,normalized growth,[39],1
same,normalized growth,[40],0.995
same,normalized growth,[41],1.06
same,normalized growth,[42],0.983
same,normalized growth,[43],1
same,normalized growth,[44],0.999
same,normalized growth,[45],1.01
same,normalized growth,[46],0.985
same,normalized growth,[47],1.01
same,normalized growth,[48],0.998
same,normalized growth,[49],0.999
same,normalized growth,[50],0.997
same,normalized growth,[51],0.981
same,normalized growth,[52],1.06
same,normalized growth,[53],0.987
same,normalized growth,[54],0.995
same,normalized growth,[55],0.98
same,normalized growth,[56],1
same,normalized growth,[57],1
same,normalized growth,[58],1
same,normalized growth,[59],1.06
same,normalized growth,[60],0.982
same,normalized growth,[61],0.986
same,normalized growth,[62],0.989
same,normalized growth,[63],0.994
same,normalized growth,[64],0.997
same,normalized growth,[65],0.992
same,normalized growth,[66],1.13
same,normalized growth,[67],0.981
same,normalized growth,[68],0.99
same,normalized growth,[69],0.985
same,normalized growth,[70],1
same,normalized growth,[71],0.993
COC(=O)c1cccc(NS(=O)(=O)c2ccc(Cl)c(Cl)c2)c1,normalized growth,[1],0.981
same,normalized growth,[2],0.969
same,normalized growth,[3],0.973
same,normalized growth,[4],0.973
same,normalized growth,[5],0.983
same,normalized growth,[6],0.978
same,normalized growth,[7],0.977
same,normalized growth,[8],0.979
same,normalized growth,[9],0.973
same,normalized growth,[10],0.981
same,normalized growth,[11],0.971
same,normalized growth,[12],0.972
same,normalized growth,[13],0.961
same,normalized growth,[14],0.986
same,normalized growth,[15],0.991
same,normalized growth,[16],0.973
same,normalized growth,[17],0.985
same,normalized growth,[18],0.97
same,normalized growth,[19],0.982
same,normalized growth,[20],0.974
same,normalized growth,[21],0.994
same,normalized growth,[22],0.973
same,normalized growth,[23],1
same,normalized growth,[24],1.01
same,normalized growth,[25],0.948
same,normalized growth,[26],0.852
same,normalized growth,[27],0.923
same,normalized growth,[28],1.08
same,normalized growth,[29],0.904
same,normalized growth,[30],0.975
same,normalized growth,[31],0.896
same,normalized growth,[32],0.902
same,normalized growth,[33],0.98
same,normalized growth,[34],0.981
same,normalized growth,[35],0.98
same,normalized growth,[36],1.06
same,normalized growth,[37],0.949
same,normalized growth,[38],0.972
same,normalized growth,[39],0.962
same,normalized growth,[40],0.974
same,normalized growth,[41],1.05
same,normalized growth,[42],0.861 (active)
same,normalized growth,[43],0.978
same,normalized growth,[44],0.985
same,normalized growth,[45],0.963
same,normalized growth,[46],0.975
same,normalized growth,[47],0.977
same,normalized growth,[48],0.973
same,normalized growth,[49],0.978
same,normalized growth,[50],0.974
same,normalized growth,[51],0.982
same,normalized growth,[52],1.04
same,normalized growth,[53],0.974
same,normalized growth,[54],0.98
same,normalized growth,[55],0.973
same,normalized growth,[56],0.979
same,normalized growth,[57],0.959
same,normalized growth,[58],0.986
same,normalized growth,[59],1.05
same,normalized growth,[60],0.953
same,normalized growth,[61],0.977
same,normalized growth,[62],0.98
same,normalized growth,[63],0.963
same,normalized growth,[64],0.959
same,normalized growth,[65],0.981
same,normalized growth,[66],0.895
same,normalized growth,[67],0.977
same,normalized growth,[68],0.977
same,normalized growth,[69],0.972
same,normalized growth,[70],0.966
same,normalized growth,[71],0.98
